Test results: PubChem BioAssay (NCI)
About 83,000 compounds went through this panel and 20% of them were active in at least one assay; those are over-represented in the sample as a whole.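 Assay: single dose, 48 h. Readout: percent growth (0 = no net growth; negative = cell death). Active: <10.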 Active and inactive are the calls of the source.

System: SK-MEL-2 melanoma
Assay: NCI-60 one-dose screen, 48 h (100 = growth as untreated, 0 = no growth, -100 = all killed)
Conditions: 10 µM unless noted

SMILES	growth
COc1ccc2c(c1)C(=O)c1c-2c(=O)n(CCCCCCC(=O)NO)c2ccccc12	10.4% (inactive)
CCC(C)(C)C(=O)O[C@H]1C[C@@H](C)C=C2C=C[C@H](C)[C@H](CC[C@@H]3C[C@@H](O)CC(=O)O3)[C@H]21	26.3% (inactive)
CCC1=C(c2ccc(OC)cc2)C(C)(C)Oc2c1ccc(O)c2CN1CCCC1	-58.5% (active)
CCCCCCCCCCCCCCCCCC1=NC(C)(C)CN1CCO	-66.2% (active)
O=C(Nc1ccc(Cl)cc1)Nc1ccc(Nc2nncc3ccccc23)cc1	18.9% (inactive)
COc1cc(C2C=C(c3ccc(C)cc3)Nc3nc(SC)[nH]c(=O)c32)ccc1Oc1ccnc2cc(Cl)ccc12 (configuration not stated)	78.9% (inactive)
C=C(C[C@@](O)(C(=O)Oc1ccccc1)C(=O)C1CCCCC1)c1ccccc1	105% (inactive)
COc1ccc(-c2cncn2-c2ccc(-c3nc4cc(OC)c(OC)c(OC)c4s3)cc2)cc1N	7.6% (active)
CCc1[nH]nc(-c2ccc(OC)cc2)c1-c1ccccc1OCCN(CC)CC	95.5% (inactive)
COc1ccc2c(c1)C(=O)c1c-2c(OCCCN(C)C)nc2cc(Br)ccc12	97.7% (inactive)
N#Cc1c(N)[nH]c(S)c1C#N	92% (inactive)
CCCCCCCCCCCCCCCCN=C(CC(=O)O)C(=O)O	92.8% (inactive)
COc1ccc(CCN2CCCN3C2=Nc2ccccc2S3(=O)=O)cc1	51.9% (inactive)
Cc1nnc(Nc2ccc(NC(=O)Nc3ccc(Cl)cc3)cc2)c2ccccc12	44% (inactive)
CCCCCCCCCCSc1ncnc2nc[nH]c12	101% (inactive)
C=C(C[C@](O)(C(=O)/C=C/c1ccc(Cl)cc1)C(=O)OC)c1ccccc1	102% (inactive)
CN1C(=O)/C(=C/c2nc(-c3cccc(F)c3)n3ccccc23)c2ccccc21	68.2% (inactive)
O=C1C(=O)c2ccc(Br)cc2-c2cc(Br)ccc21	87.7% (inactive)
CCN1CCN(c2cc(-c3cn[nH]c3-c3cc(C)cc(OC)c3)nc(-c3cccnc3)n2)CC1	93.6% (inactive)
O=C(CN1CCCCC1)Sc1nnc2sc3ccccc3n12	109% (inactive)
CN1CCN(Cc2ccc(NC(=O)c3[nH]ncc3Nc3ccnc4ccnn34)cc2)CC1	60.6% (inactive)
O=C(Nc1ccc(Cl)cc1)Nc1ccc(Oc2nncc3ccccc23)cc1	12.4% (inactive)
CCCCCCCC/C=C/CCCCCCCC1=NC(C)(C)CN1CCO	-44.4% (active)
CN(CC(=O)N(Cc1ccc(C2CCCCC2)cc1)c1ccc(C(=O)O)cc1)S(=O)(=O)c1c(F)c(F)c(F)c(F)c1F	-31.7% (active)
CCN(CC)CCCNCCCNc1cc(OC)cc2cccnc12	101% (inactive)

System: EKVX NSCLC
Assay: as above
Conditions: 10 µM unless noted

SMILES	growth
CCC1=C(c2ccc(OC)cc2)C(C)(C)Oc2c1ccc(O)c2CN1CCCC1	88.8% (inactive)
CCCCCCCCCCCCCCCCCC1=NC(C)(C)CN1CCO	15.3% (inactive)
O=C(Nc1ccc(Cl)cc1)Nc1ccc(Nc2nncc3ccccc23)cc1	20.6% (inactive)
COc1cc(C2C=C(c3ccc(C)cc3)Nc3nc(SC)[nH]c(=O)c32)ccc1Oc1ccnc2cc(Cl)ccc12 (configuration not stated)	77% (inactive)
C=C(C[C@@](O)(C(=O)Oc1ccccc1)C(=O)C1CCCCC1)c1ccccc1	94.4% (inactive)
CCCCCCCC1(C)NC(=O)NC1=O (configuration not stated)	105% (inactive)
CCOC(=O)c1c(C)c(C(=O)OCC)n(C)c1C	75% (inactive)
COc1ccc(-c2cncn2-c2ccc(-c3nc4cc(OC)c(OC)c(OC)c4s3)cc2)cc1N	58.4% (inactive)
CCc1[nH]nc(-c2ccc(OC)cc2)c1-c1ccccc1OCCN(CC)CC	94.5% (inactive)
COc1ncc(-c2ccc3nccc(C#CCN4CCN(S(C)(=O)=O)CC4)c3c2)cc1NS(=O)(=O)c1ccc(F)cc1F	9.26% (active)
N#Cc1c(N)[nH]c(S)c1C#N	101% (inactive)
CC(O)c1nc2c(c(=O)n(C)c(=O)n2C)n1C (configuration not stated)	111% (inactive)
Cc1ccc(NC(=O)Nc2ccc(-c3cccnc3)cc2N2CCC(CO)CC2)cc1	55.5% (inactive)
CCCCCCCCCCCCCCCCN=C(CC(=O)O)C(=O)O	113% (inactive)
Cc1nnc(Nc2ccc(NC(=O)Nc3ccc(Cl)cc3)cc2)c2ccccc12	44.2% (inactive)
CCCCCCCCCCSc1ncnc2nc[nH]c12	51.4% (inactive)

SMILES	growth
C=C(C[C@](O)(C(=O)/C=C/c1ccc(Cl)cc1)C(=O)OC)c1ccccc1	82.8% (inactive)
O=C(/C=C/c1ccccc1Cl)c1ccc(O)cc1	84.8% (inactive)
CC(=O)NC1(C(=O)O)CCCC1	112% (inactive)
CCOC(=O)c1cc(-c2cccnc2)nc2c(Cl)cc(Cl)cc12	96.5% (inactive)
CN1C(=O)/C(=C/c2nc(-c3cccc(F)c3)n3ccccc23)c2ccccc21	79% (inactive)
CCN1CCN(c2cc(-c3cn[nH]c3-c3cc(C)cc(OC)c3)nc(-c3cccnc3)n2)CC1	106% (inactive)
ClC1=C(Cl)C(Cl)=C(Cl)C1=C/C=C/c1ccccc1	-6.52% (active)
O=C(CN1CCCCC1)Sc1nnc2sc3ccccc3n12	104% (inactive)
CN1CCN(Cc2ccc(NC(=O)c3[nH]ncc3Nc3ccnc4ccnn34)cc2)CC1	100% (inactive)
CC1=CC(=O)C(C(C)=Nc2ccccc2Cl)C(=O)O1 (configuration not stated)	103% (inactive)
CSc1ncc2ncn(C3OC(CO)C(O)C3O)c2n1 (configuration not stated)	107% (inactive)
COc1ccc2nc3cc(Cl)ccc3c(Nc3cc(C(C)C)c(O)cc3C)c2c1	25% (inactive)
O=C(Nc1ccc(Cl)cc1)Nc1ccc(Oc2nncc3ccccc23)cc1	26.7% (inactive)
CCCCCCCC/C=C/CCCCCCCC1=NC(C)(C)CN1CCO	58.5% (inactive)
CN(CC(=O)N(Cc1ccc(C2CCCCC2)cc1)c1ccc(C(=O)O)cc1)S(=O)(=O)c1c(F)c(F)c(F)c(F)c1F	92.1% (inactive)
CCN(CC)CCCNCCCNc1cc(OC)cc2cccnc12	80.7% (inactive)
